Results filed as inconclusive are left out. Activity calls are given as the source filed them. Unless noted, calls follow the shape of the dose curve; as a rule, active = well fitted curve in the direction sought with a large enough effect in the repeat runs; inconclusive = weak or mixed curves; inactive = no such curve, though single readings can be large; an effect the other way counts as inactive or inconclusive.
Key:
[1] = qHTS assay to identify small molecule agonists of H2AX (AID 1224845; active = well fitted activation curve with a large enough effect in the signal ratio in the repeat runs, not every such curve was filed as active; the % refers to the signal ratio)
In short: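 Phospho-H2AX Ser139 measured by HTRF (ex 320 nm; em 665 and 620 nm) after 24 hr antibody incubation. Compounds, 15 concentrations, 0.76% DMSO, were applied to CHO-K1 cells for 3hr at 37C before lysis.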

[2] = qHTS assay to identify small molecule agonists of the hypoxia (HIF-1) signaling pathway (AID 1224846; active = well fitted activation curve with a large enough effect in the signal ratio in the repeat runs, not every such curve was filed as active; the % refers to the signal ratio)
In short: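 ME-180 HRE-bla reporter cells; compounds in DMSO, 17 h at 37C; read-out beta-lactamase via CCF4-AM FRET.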

[3] = qHTS assay to identify small molecule agonists of H2AX - cell viability counter screen (AID 1224847; calls by dose curve; also: top concentration of the series differs between compounds; nearly all actives have a fitted effect of over 30% in size)
In short: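 We seed wild-type CHO-K1 cells overnight, treat them for 3 hr at 37C with compounds in 15-concentration series, and quantify remaining viability by CellTiter-Glo luminescence.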

[4] = qHTS RealTime-Glo MT Cell Viability Assay in HEK293 cells - 32 hour (AID 1224868); also: top concentration of the series differs between compounds; nearly all actives have a fitted effect of over 50% in size
In short: (§1)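 Quantitative high-throughput screen of the Tox21 10K library in HEK293: cells and RealTime-Glo reagents plated together, compound added at 5 h, luminescence monitored through 40 h at 37 C.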

[5] = A CellTox Green Cytotoxicity Assay to monitor cytotoxicity in HEK293 cells - 0 hour (AID 1224869); also: nearly all actives have a fitted effect of over 50% in size
In short: (§2)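 Real-time, in one plate: 600 HEK293 cells/well with dead-cell DNA dye, pinned compound after 5 h, 37 C incubation over 40 h; viable cells give no appreciable fluorescence.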

[6] = qHTS RealTime-Glo MT Cell Viability Assay in HepG2 cells - 40 hour (AID 1224870); also: nearly all actives have a fitted effect of over 50% in size
In short: (§3)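 Real-time viability: cells seeded at 600 per well together with NanoLuc and cell-permeant prosubstrate, compounds added after 5 h incubation. Luminescence tracked at 0, 8, 16, 24, 32 and 40 h of exposure.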

[7] = A CellTox Green Cytotoxicity Assay to monitor cytotoxicity in HEK293 cells - 40 hour (AID 1224871); also: nearly all actives have a fitted effect of over 45% in size
In short: as §2

[8] = qHTS RealTime-Glo MT Cell Viability Assay in HEK293 cells - 16 hour (AID 1224872); also: top concentration of the series differs between compounds; nearly all actives have a fitted effect of over 50% in size
In short: as §1

[9] = qHTS RealTime-Glo MT Cell Viability Assay in HepG2 cells - 8 hour (AID 1224873); also: nearly all actives have a fitted effect of over 55% in size
In short: as §3

[10] = qHTS RealTime-Glo MT Cell Viability Assay in HEK293 cells - 40 hour (AID 1224874); conditions: RealTime-Glo luminescence; max response: active compounds read low; also: nearly all actives have a fitted effect of over 50% in size
In short: (§4)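 Kinetic, non-lysing viability readout. Seed HEK293 (600/well) with reagent, incubate 5 h at 37 C/5% CO2, pin 23 nL compound in DMSO, incubate at 37 C, read luminescence at 0, 8, 16, 24, 32, 40 h.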

[11] = A CellTox Green Cytotoxicity Assay to monitor cytotoxicity in HepG2 cells - 16 hour (AID 1224876); also: nearly all actives have a fitted effect of over 45% in size
In short: (§5)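 Cytotoxicity was tracked as dead-cell DNA fluorescence in HepG2 cells treated with test compounds at 37 C; each time-point value comes from one kinetic series spanning 0, 8, 16, 24, 32 and 40 h.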

[12] = qHTS RealTime-Glo MT Cell Viability Assay in HepG2 cells - 32 hour (AID 1224877); also: nearly all actives have a fitted effect of over 55% in size
In short: (§6)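 Compound treatment began 5 h after plating HepG2 cells (600/well) with NanoLuc luciferase and prosubstrate. Plates stayed at 37 C for 40 h; luminescence was captured at six time points, 0 h through 40 h.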

[13] = A CellTox Green Cytotoxicity Assay to monitor cytotoxicity in HepG2 cells - 24 hour (AID 1224878); also: nearly all actives have a fitted effect of over 45% in size
In short: as §5

[14] = A CellTox Green Cytotoxicity Assay to monitor cytotoxicity in HepG2 cells - 40 hour (AID 1224879); also: nearly all actives have a fitted effect of over 40% in size
In short: as §5

[15] = qHTS RealTime-Glo MT Cell Viability Assay in HEK293 cells - 0 hour (AID 1224880); also: top concentration of the series differs between compounds; nearly all actives have a fitted effect of over 45% in size
In short: as §4

[16] = A CellTox Green Cytotoxicity Assay to monitor cytotoxicity in HEK293 cells - 32 hour (AID 1224881); also: nearly all actives have a fitted effect of over 40% in size
In short: as §2

[17] = A CellTox Green Cytotoxicity Assay to monitor cytotoxicity in HEK293 cells - 24 hour (AID 1224875)
In short: as §2

[18] = qHTS RealTime-Glo MT Cell Viability Assay in HepG2 cells - 24 hour (AID 1224867); also: nearly all actives have a fitted effect of over 50% in size
In short: as §6

[19] = qHTS assay to identify small molecule antagonists of the estrogen related receptor (ERR) signaling pathway from Tox21 library (AID 1224848); also: nearly all actives have a fitted effect of over 50% in size
In short: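 ERR cell line, 2,000 cells/well. 6 h settle, then compound (DMSO) added; 18 h at 37 C; ONE-Glo luminescence after 30 min RT.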

[20] = qHTS assay to identify small molecule agonists of the estrogen related receptor (ERR) signaling pathway from Tox21 library (AID 1224849; calls by dose curve; also: nearly all actives have a fitted effect of over 15% in size)
In short: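 Luciferase activity in ERR pathway reporter cells served as the agonist readout; exposure lasted 18 h at 37 C, with ONE-Glo detection after 30 min at room temperature.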
% is scaled to controls: 0 for no effect and ±100 for the full control effect.

CCCOC(=O)CC
inactive: Potency [1] | outcome [2] | outcome [3] | Potency [4] | outcome [5] | Potency [6] | Potency [7] | Potency [8] | outcome [9] | max response [10] 8.31% | outcome [11] | Potency [12] | outcome [13] | Potency [14] | Potency [15] | outcome [16]

CC(=O)C1CCCCC1=O (stereo not drawn)
inactive: Potency [1] | outcome [2] | outcome [3] | Potency [4] | outcome [5] | Potency [6] | Potency [7] | Potency [8] | outcome [9] | max response [10] 15.3% | outcome [17] | outcome [11] | Potency [12] | outcome [13] | Potency [14] | Potency [15] | outcome [16]

NC(=O)Cc1cccc2ccccc12
inactive: Potency [1] | outcome [2] | outcome [3] | Potency [4] | outcome [5] | Potency [6] | Potency [7] | Potency [8] | outcome [9] | max response [10] 2.56% | outcome [17] | outcome [11] | Potency [12] | outcome [13] | Potency [14] | Potency [15] | outcome [16]

CC(CO)(CO)[N+](=O)[O-]
inactive: Potency [1] | outcome [2] | outcome [3] | Potency [4] | outcome [5] | Potency [6] | Potency [7] | Potency [8] | outcome [9] | max response [10] 3.85% | outcome [11] | Potency [12] | outcome [13] | Potency [14] | Potency [15] | outcome [16]

CCCCCCCCCCCCCCC(=O)O
inactive: Potency [1] | outcome [2] | outcome [3] | outcome [18] | Potency [4] | outcome [5] | Potency [7] | Potency [8] | outcome [9] | max response [10] 23.9% | outcome [17] | outcome [11] | Potency [12] | outcome [13] | Potency [15] | outcome [16]

NC(CCC(=O)O)C(=O)O (stereo not drawn)
inactive: Potency [1] | outcome [2] | outcome [3] | outcome [18] | Potency [4] | outcome [5] | Potency [6] | Potency [7] | Potency [8] | outcome [9] | max response [10] 16.4% | outcome [11] | Potency [12] | Potency [14] | outcome [16]

C=CN1CCCCCC1=O
inactive: Potency [1] | outcome [2] | outcome [3] | Potency [4] | outcome [5] | Potency [6] | Potency [7] | Potency [8] | outcome [9] | max response [10] 3.47% | outcome [17] | outcome [11] | Potency [12] | outcome [13] | Potency [14] | Potency [15] | outcome [16]

Nc1ccccn1
inactive: Potency [1] | outcome [2] | outcome [3] | outcome [18] | Potency [4] | outcome [5] | Potency [6] | Potency [7] | Potency [8] | outcome [9] | max response [10] -3.82% | outcome [11] | Potency [12] | outcome [13] | Potency [14] | outcome [16]

CCCCCCCCN1CCCC1=O
inactive: Potency [1] | outcome [2] | Potency [19] | outcome [20] | outcome [18] | Potency [4] | outcome [5] | Potency [6] | Potency [7] | Potency [8] | outcome [9] | max response [10] -3.59% | outcome [17] | outcome [11] | Potency [12] | outcome [13] | Potency [14] | Potency [15] | outcome [16]

Cc1ccc(-c2ncc(Cl)cc2-c2ccc(S(C)(=O)=O)cc2)cn1
inactive: Potency [1] | outcome [2] | outcome [3] | Potency [4] | outcome [5] | Potency [6] | Potency [7] | Potency [8] | outcome [9] | max response [10] -19.4% | outcome [17] | outcome [11] | Potency [12] | outcome [13] | Potency [15] | outcome [16]

CN1C(C)(C)CC(O)CC1(C)C
inactive: Potency [1] | outcome [2] | outcome [3] | Potency [4] | outcome [5] | Potency [6] | Potency [7] | Potency [8] | outcome [9] | max response [10] 2.49% | outcome [17] | outcome [11] | Potency [12] | Potency [14] | outcome [16]

Cc1onc(-c2c(Cl)cccc2Cl)c1C(=O)Cl
inactive: Potency [1] | outcome [2] | outcome [3] | Potency [4] | outcome [5] | Potency [6] | Potency [7] | Potency [8] | outcome [9] | max response [10] 2.75% | outcome [17] | outcome [11] | Potency [12] | outcome [13] | Potency [14] | Potency [15] | outcome [16]

CCCCCC(=O)OCCc1ccccc1
inactive: Potency [1] | outcome [2] | Potency [19] | outcome [20] | outcome [18] | Potency [4] | outcome [5] | Potency [6] | Potency [7] | Potency [8] | outcome [9] | max response [10] 5.56% | outcome [17] | outcome [11] | Potency [12] | Potency [14] | Potency [15] | outcome [16]

CCOC(=O)C1=NOC(c2ccccc2)(c2ccccc2)C1
inactive: Potency [1] | outcome [2] | outcome [18] | Potency [4] | outcome [5] | Potency [6] | Potency [7] | Potency [8] | outcome [9] | max response [10] 3.23% | outcome [11] | Potency [12] | outcome [13] | Potency [14] | Potency [15] | outcome [16]

CCCCc1nc(Cl)c(CO)n1Cc1ccc(-c2ccccc2-c2nn[nH]n2)cc1
inactive: Potency [1] | outcome [2] | Potency [4] | outcome [5] | Potency [6] | Potency [7] | Potency [8] | outcome [9] | max response [10] -16.9% | outcome [17] | outcome [11] | Potency [12] | outcome [13] | Potency [14] | outcome [16]

C[C@@H]1C[C@H]2[C@@H]3C[C@H](F)C4=CC(=O)C(Cl)=C[C@]4(C)[C@@]3(F)[C@@H](O)C[C@]2(C)[C@@]1(O)C(=O)CO
inactive: Potency [1] | outcome [2] | outcome [18] | Potency [4] | outcome [5] | Potency [7] | Potency [8] | outcome [9] | max response [10] -27.2% | outcome [11] | Potency [12] | Potency [14] | Potency [15] | outcome [16]

CCCCCCCCCCCCSC
inactive: Potency [1] | outcome [2] | outcome [18] | Potency [4] | outcome [5] | Potency [6] | Potency [7] | Potency [8] | outcome [9] | max response [10] 0.729% | outcome [17] | outcome [11] | Potency [12] | Potency [14] | Potency [15] | outcome [16]

Cc1coc2ccccc2c1=O
inactive: Potency [1] | outcome [2] | outcome [18] | Potency [4] | outcome [5] | Potency [6] | Potency [7] | Potency [8] | outcome [9] | max response [10] -0.146% | outcome [17] | outcome [11] | Potency [12] | outcome [13] | Potency [14] | Potency [15] | outcome [16]
